Screening data (PubChem BioAssay)
NOD2 RIPK2 PPI = blocks binding of human NOD2 to RIPK2; AID 624267; inhibition, % at 4.98 µM; CHO BLA complementation NOD2-RIPK2, CCF4 ratio; hit rate 0.38% among 360,000; O43353; in the data active = inhibition above about 21%;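 note: 0% = vehicle only and 100% = reference blocker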
Myeloid diff MLP = compounds promoting myeloid differentiation. hit rate 1% among 360,000. calls only at 10 µM. ER-HoxA9 myeloid progenitors, lysozyme-GFP differentiation, flow cytometry;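 active = normalized GFP-positive differentiation at or above the plate's own cutoff, the solvent-only control mean plus 3 SD; inconclusive = no clear call, values can overlap the other calls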;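 note: cells exposed to compound for four days before flow analysis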
TLR4 MyD88 comp = inhibitors of human TLR4-MyD88 binding. O00206+Q99836. HeLa CL3-4 TLR4/MyD88 BLA complementation, FRET ratio. inhibition, % at 8.4 µM. hit rate 0.18% among 200,000; in the data active = inhibition above about 25%;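 note: 0% = vehicle and 100% = reference inhibitor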
TLR9-MyD88 inh = blocks human TLR9 binding to MyD88; Q9NR96+Q99836; CHO BLA complementation TLR9-MyD88, CCF4 FRET ratio; inhibition, % at 4.98 µM; hit rate 0.21% among 340,000;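 active = inhibition above the mean over all tested compounds plus 3 SD, cut at about 21% in these data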;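 note: 0% = DMSO only wells and 100% = clavulanate BLA inhibitor control wells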
Target sequence (Q99836 whole entry, looked up): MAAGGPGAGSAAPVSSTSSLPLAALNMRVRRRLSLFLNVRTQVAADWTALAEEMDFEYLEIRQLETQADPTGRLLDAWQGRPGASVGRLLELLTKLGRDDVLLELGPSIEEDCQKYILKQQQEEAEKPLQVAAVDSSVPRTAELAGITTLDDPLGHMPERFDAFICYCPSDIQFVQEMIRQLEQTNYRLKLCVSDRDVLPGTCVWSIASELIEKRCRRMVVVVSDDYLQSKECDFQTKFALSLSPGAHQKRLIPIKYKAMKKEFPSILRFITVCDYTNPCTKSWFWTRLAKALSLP
Target sequence (Q9NR96 whole entry, looked up): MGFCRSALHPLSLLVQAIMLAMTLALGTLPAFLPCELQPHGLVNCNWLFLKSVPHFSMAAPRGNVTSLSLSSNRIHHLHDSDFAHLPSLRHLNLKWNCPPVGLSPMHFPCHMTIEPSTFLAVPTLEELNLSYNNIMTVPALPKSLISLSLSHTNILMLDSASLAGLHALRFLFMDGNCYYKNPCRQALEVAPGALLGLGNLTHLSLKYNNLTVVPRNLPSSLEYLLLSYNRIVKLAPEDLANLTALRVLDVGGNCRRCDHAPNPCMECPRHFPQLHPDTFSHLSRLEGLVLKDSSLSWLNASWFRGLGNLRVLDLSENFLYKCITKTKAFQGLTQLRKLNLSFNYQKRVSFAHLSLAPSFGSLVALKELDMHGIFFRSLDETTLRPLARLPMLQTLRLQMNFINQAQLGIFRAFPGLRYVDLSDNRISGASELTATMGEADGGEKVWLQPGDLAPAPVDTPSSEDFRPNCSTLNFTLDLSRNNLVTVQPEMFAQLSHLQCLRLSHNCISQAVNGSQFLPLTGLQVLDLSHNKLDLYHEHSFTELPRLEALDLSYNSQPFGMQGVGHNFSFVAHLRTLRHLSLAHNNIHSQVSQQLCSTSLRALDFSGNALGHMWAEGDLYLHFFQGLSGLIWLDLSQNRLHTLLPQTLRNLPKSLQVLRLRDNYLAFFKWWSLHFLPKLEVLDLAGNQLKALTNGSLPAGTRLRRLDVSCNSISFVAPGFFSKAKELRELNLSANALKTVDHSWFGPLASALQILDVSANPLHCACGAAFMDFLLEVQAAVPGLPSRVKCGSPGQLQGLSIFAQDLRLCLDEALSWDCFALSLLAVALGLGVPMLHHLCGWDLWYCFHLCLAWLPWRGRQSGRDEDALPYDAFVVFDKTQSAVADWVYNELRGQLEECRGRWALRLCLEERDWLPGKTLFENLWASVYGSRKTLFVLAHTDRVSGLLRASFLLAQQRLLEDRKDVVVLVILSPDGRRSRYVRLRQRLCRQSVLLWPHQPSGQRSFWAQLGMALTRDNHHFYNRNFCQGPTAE
Myeloid diff CP1 = myeloid differentiation induction; shares compounds with Myeloid diff MLP; ER-HoxA9 myeloid progenitors, GFP/Mac1 double-positive flow; calls only; hit rate 2% among 2,300;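 active = share of green or green-and-red cells above 9 and 9% in run 1 or 4 and 3% in run 2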
GFP autofluor = counter-screen for myeloid differentiation promoters: compound fluorescence; shares compounds with Myeloid diff MLP; ER-HoxA9 myeloid progenitors, no estrogen, GFP autofluorescence flow cytometry; vehicle wells 0%, positive control 100%; fluorescence response, % (concentration not given with the values); hit rate 7.4% among 2,300;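 active = over 5% cells positive for green fluorescent reporter, or over 2% positive for both it and APC stain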;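 note: range taken on the double positive population between DMSO and positive control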
NOD2 RIPK2 conf = NOD2-RIPK2 interaction inhibition confirmed | shares compounds with NOD2 RIPK2 PPI | CHO cells, NOD2-RIPK2 BLA complementation, CCF4 FRET | inhibition, % at 4.98 µM | hit rate 70% among 1,200 | AID 624370;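 active = mean inhibition across replicates above a set limit taken from the earlier primary screen, cut at about 21% in these data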;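 note: 0% = DMSO-only wells and the high end = clavulanate BLA-blocked wells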
BLA counter = hits BLA reporter in NOD2-RIPK2 inhibitor counterscreen; shares compounds with NOD2 RIPK2 PPI; CHO BLA reporter, CCF4 FRET ratio; inhibition, % at 4.98 µM; hit rate 57% among 1,200; AID 624371;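 active = mean inhibition above the low-control mean inhibition plus three low-control SD, cut at about 11% in these data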;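 note: 0% = DMSO only wells and 100% = clavulanate high control wells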
* = called active by the depositor; i = inactive; u = inconclusive; x = not tested or not shown; + = active, no number. In the library only some 1.5% were active in any assay of this set; here they are far more common.

SMILES | NOD2 RIPK2 PPI | Myeloid diff MLP | TLR4 MyD88 comp | TLR9-MyD88 inh | NOD2 RIPK2 conf | BLA counter | others
CC(=O)Nc1cccc(-c2csc(C(C)(NC(C)=O)c3ccccc3)n2)c1 (stereo not given) | -6.8 | i | x | x | x | x
O=C(NCC1CCCO1)c1ccc(NS(=O)(=O)c2cccc([N+](=O)[O-])c2)cc1 (stereo not given) | 6.0 | i | 16.0 | 11.4 | x | x
COCCn1c(SCC(=O)c2c[nH]c3ccccc23)nnc1-c1ccncc1 | 6.1 | i | 3.1 | -10.6 | x | x
Cc1ccc(F)c(NC=C2C(=O)OC(C)(C)OC2=O)c1 | 7.0 | i | 7.9 | -14.5 | x | x | Myeloid diff CP1=i;GFP autofluor=2.0
CCCCNC(=O)C1(C)CCN1C(=O)c1ccc(F)cc1Cl (stereo not given) | -4.6 | i | x | x | x | x
NNC(=O)COc1ccc(-c2nccc(-c3ccc(F)cc3)n2)cc1 | -27.9 | i | x | -3.5 | x | x | Myeloid diff CP1=i;GFP autofluor=0.0
COc1ccc2cnn(CCOc3cc(C)ccc3C(C)C)c(=O)c2c1OC | 7.3 | + | -4.4 | 6.2 | x | x | Myeloid diff CP1=i;GFP autofluor=0.0
Cc1cccc(N2CCN(C(=O)c3[nH]c(C(F)(F)F)nc3-c3ccccc3)CC2)c1C | 3.8 | u | x | x | x | x
CCN(CC)C(=O)CSc1nc(-c2ccccc2)ccc1C#N | 3.2 | i | 10.9 | 4.8 | x | x
COc1ccc(CC(=O)NN2C(=O)c3ccccc3C2=O)cc1 | -7.5 | + | 2.1 | -6.4 | x | x | Myeloid diff CP1=i;GFP autofluor=0.0
COc1ccc2ccccc2c1-c1sc(Nc2ccccc2)n[n+]1-c1ccc(F)cc1 | 31.7* | i | x | 8.2 | 19.6 | 2.8
COc1ccc(OC)c(S(=O)(=O)N2CCC(C(=O)NCc3ccccc3)CC2)c1 | -12.1 | i | -16.8 | -10.0 | x | x | Myeloid diff CP1=i;GFP autofluor=2.3
O=C(NCc1nnnn1-c1ccc(F)cc1)c1ccc([N+](=O)[O-])o1 | 0.3 | + | x | -5.8 | x | x | Myeloid diff CP1=i;GFP autofluor=4.3
Cc1cc(NC(=O)CCN2C(=O)/C(=C/c3ccccc3Cl)SC2=S)no1 | 33.9* | i | -13.4 | 0.3 | -10.5 | -1.6
c1ccc(C2=Nc3ccccc3OC2)cc1 | 1.9 | i | 11.9 | -0.1 | x | x | Myeloid diff CP1=i;GFP autofluor=0.0
CSc1ccc(CN2CCC2(C)C(=O)Nc2ccc3c(c2)OCO3)cc1 (stereo not given) | 3.2 | i | x | x | x | x
CC(C)(C)c1cc(C(=O)CCN2CCOCC2)cc(C(C)(C)C)c1O | 48.5* | i | x | 5.9 | 3.6 | -2.3
O=C(CSc1ccc([N+](=O)[O-])cc1)Nc1cccc(S(=O)(=O)N2CCOCC2)c1 | 40.8* | i | x | 10.9 | -0.3 | -1.4
COc1ccc(Cn2nnnc2CN2CCc3ccccc3C2)cc1 | -6.0 | i | -7.9 | -0.1 | x | x
CN1OC[C@@H]2CN(S(=O)(=O)c3cc(Cl)cc(Cl)c3)[C@H](c3ccc(-c4ccc(C#N)cc4)cc3)C[C@@H]21 | 5.7 | i | x | x | x | x
COc1ccc(-c2cc(-c3cccs3)nc3sc(C#N)c(N)c23)cc1 | 44.7* | i | 17.1 | 13.4 | 51.4* | 68.6*
S=c1[nH]nc(-c2cc3c(s2)-c2ccccc2CC3)o1 | 30.4* | i | 15.7 | 11.7 | 25.4* | 38.5*
Cc1ccc(C2CC(c3ccccc3)=NN2C(=S)Nc2ccccc2)o1 (stereo not given) | 48.3* | i | 8.2 | 1.1 | 1.7 | -3.7
COC(=O)c1c(NC(=O)C2(C)Cc3ccccc3C(=O)O2)sc2c1CCCC2 (stereo not given) | -4.8 | + | 6.2 | -3.3 | x | x | Myeloid diff CP1=i;GFP autofluor=0.0
CC(/C=C/c1ccc(N(C)C)cc1)=N/N=C1/NC(=O)CC(C(=O)Nc2ccc(Cl)cc2)S1 (stereo not given) | 24.0* | + | 6.8 | 14.4 | 18.6 | 32.0* | Myeloid diff CP1=i;GFP autofluor=0.0
SMILES | NOD2 RIPK2 PPI | Myeloid diff MLP | TLR4 MyD88 comp | TLR9-MyD88 inh | NOD2 RIPK2 conf | BLA counter | others
COc1ccc(C)cc1-n1c(C)cc(C=O)c1C | -9.1 | i | 5.4 | -17.3 | x | x
COc1ccc(NC(=O)CC2C(=O)N(c3ccc(OC)cc3)C(=S)N2NC(=O)c2cccc(F)c2)cc1 (stereo not given) | 22.4* | i | -17.6 | 6.6 | 4.8 | -3.1
COCc1cn(CC(=O)c2sc(NC(=O)C(C)(C)C)nc2C)nn1 | -0.5 | i | x | x | x | x
Nc1[nH]c(C(=O)c2ccccc2)c(-c2cccc3ccccc23)c1C(=O)NCc1ccccc1 | 10.6 | i | x | x | x | x
N/C(=N\C(=S)Nc1ccc2c(c1)OCO2)c1ccccc1 | -4.0 | i | x | x | x | x
CC1CC(O)C2C3(C)CCCC2(COC3=O)C12CCC1(CCOC1=O)O2 (stereo not given) | -10.7 | i | x | x | x | x
O=C(N/N=C/c1ccc([N+](=O)[O-])o1)c1ccc2c(c1)OCO2 | -9.7 | i | x | -0.9 | x | x | Myeloid diff CP1=i;GFP autofluor=0.0
CC(C)c1nc(CNC(=O)CC2C(=O)NCCN2Cc2ccccc2)cs1 (stereo not given) | 6.1 | i | x | 0.1 | x | x | Myeloid diff CP1=i;GFP autofluor=0.0
CC1(c2nnnn2C2CCCC2)CCC(=O)N1c1ccc2c(c1)OCCO2 (stereo not given) | -5.4 | i | x | x | x | x
CCOc1ccc(C(=O)NCC(c2cccs2)N2CCOCC2)cc1 (stereo not given) | 0.4 | i | x | 1.9 | x | x
Cc1ccc(-c2cc(-c3ccccc3)nc(Cl)n2)cc1 | -1.4 | i | 12.4 | 3.9 | x | x
O=C1NC(=O)C2(CCc3ccccc32)N1 (stereo not given) | 5.7 | i | -3.1 | -4.9 | x | x
Cc1ccc(Cl)cc1N1CCN(Cc2nc3c(c(=O)[nH]c(=O)n3C)n2CCc2ccccc2)CC1 | -4.3 | i | -0.2 | -4.0 | x | x | Myeloid diff CP1=i;GFP autofluor=0.4
CC(=O)ON=C1C=CC(=C(C#N)c2ccccc2)C=C1 | 25.7* | u | x | x | 34.6* | 8.4
CC(C)(C)NC(=O)C(c1ccccc1)n1c(=O)c(-c2cc3ccccc3[nH]2)nc2ccccc21 (stereo not given) | 42.8* | i | x | x | 40.1* | 64.5*
COc1cc(NC(=O)COc2ccc([N+](=O)[O-])cc2)ccc1NC(=O)c1ccco1 | -10.8 | i | x | -3.6 | x | x
CC1(C(=O)NS(=O)(=O)c2cccc(OC(F)F)c2)CCN1C(=O)c1cccc(F)c1 (stereo not given) | 2.3 | i | x | x | x | x
O=[N+]([O-])/C=C\c1ccc(N2CCOCC2)cc1 | 44.8* | i | x | 5.3 | 43.0* | -4.8
CCN(CC)C(=O)CSc1ncnc2c(-c3cccs3)nsc12 | -8.6 | i | -3.9 | 1.7 | x | x | Myeloid diff CP1=i;GFP autofluor=0.6
CC(=O)C[C@H]1SC[C@@H](C(C)C)N1S(=O)(=O)c1ccc(C)cc1 | 2.7 | i | x | x | x | x
Cc1ccc(C(=O)/C=C/c2ccc(-c3ccccc3[N+](=O)[O-])o2)cc1 | 7.3 | x | -1.4 | 2.2 | x | x | Myeloid diff CP1=i;GFP autofluor=0.0
